Results reported in the supplement of paper PMC6555819.

What was measured:
Experiment in all cases: PBM binding z-score (relative to random genomic background probes); higher = stronger binding; sequences stand for … in GC…GCGATTGACAGCGTAGAATGAAGG
[1] = test system: FXR:RXRa (NR concentration 270 nM, RXRa partner concentration 90 nM)
Outline: (§1)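 Binding z-scores take random background probes as their reference. They come from custom Agilent 4×180K protein-binding microarrays incubated 1 h with ligand-free nuclear receptor dimers, with antibodies against each partner (one per run) detecting binding. Scanned fluorescence was regression-normalized.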

[2] = test system: LXRa:RXRa (NR concentration 270 nM, RXRa partner concentration 90 nM)
Outline: as §1

[3] = test system: LXRa homodimer (NR concentration 270 nM)
Outline: as §1

[4] = test system: LXRb:RXRa (NR concentration 270 nM, RXRa partner concentration 90 nM)
Outline: as §1

[5] = test system: LXRb homodimer (NR concentration 270 nM)
Outline: as §1

[6] = test system: PPARa:RXRa (NR concentration 270 nM, RXRa partner concentration 90 nM)
Outline: as §1

[7] = test system: PPARg:RXRa (NR concentration 180 nM, RXRa partner concentration 90 nM)
Outline: as §1

[8] = test system: PPARg:RXRa 270nM:90nM, anti-RXR (NR concentration 270 nM, RXRa partner concentration 90 nM)
Outline: as §1

[9] = test system: PPARg:RXRa 30nM:10nM, anti-RXR (NR concentration 30 nM, RXRa partner concentration 10 nM)
Outline: as §1

[10] = test system: PPARg:RXRa 90nM:30nM, anti-RXR (NR concentration 90 nM, RXRa partner concentration 30 nM)
Outline: as §1

[11] = test system: PPARg:RXRa DBDmut IVT, anti-RXR (DBD mutation: RXRa K156A/R161A, NR concentration 270 nM, RXRa partner concentration 90 nM)
Outline: as §1

[12] = test system: PPARg:RXRa IVT, anti-PPARg (NR concentration 270 nM, RXRa partner concentration 90 nM)
Outline: as §1

[13] = test system: PPARg DBDmut:RXRa IVT, anti-PPARg (DBD mutation: PPARg1 K132A/R137A, NR concentration 270 nM, RXRa partner concentration 90 nM)
Outline: as §1

[14] = test system: PPARg DBDmut IVT, anti-PPARg (DBD mutation: PPARg1 K132A/R137A, NR concentration 270 nM)
Outline: as §1

[15] = test system: PPARg homodimer (NR concentration 180 nM)
Outline: as §1

[16] = test system: PXR:RXRa (NR concentration 270 nM, RXRa partner concentration 90 nM)
Outline: as §1

[17] = test system: PXR homodimer (NR concentration 270 nM)
Outline: as §1

[18] = test system: RARa:RXR (NR concentration 270 nM, RXRa partner concentration 90 nM)
Outline: as §1

[19] = test system: RARa homodimer (NR concentration 270 nM)
Outline: as §1

[20] = test system: RARb:RXRa (NR concentration 270 nM, RXRa partner concentration 90 nM)
Outline: as §1

Row | Sequence | PBM binding z-score [1] | PBM binding z-score [2] | PBM binding z-score [3] | PBM binding z-score [4] | PBM binding z-score [5] | PBM binding z-score [6] | PBM binding z-score [7] | PBM binding z-score [8] | PBM binding z-score [9] | PBM binding z-score [10] | PBM binding z-score [11] | PBM binding z-score [12] | PBM binding z-score [13] | PBM binding z-score [14] | PBM binding z-score [15] | PBM binding z-score [16] | PBM binding z-score [17] | PBM binding z-score [18] | PBM binding z-score [19] | PBM binding z-score [20]
1 | CAAACTGGGTCACCGGAAGGTCAAAGTCCGCATG | 5.54 | 5.51 | 3.33 | 5 | 0.871 | 5.73 | 9.06 | 7.43 | 4.95 | 7.29 | 8.13 | 8.83 | 1.41 | 0.892 | 6.19 | 5.57 | 1.27 | 6.73 | 0.623 | 4.9
2 | TCATATAGGTAAAGGAGAAAGTCGAACGATATGA | 0.86 | 0.393 | -0.261 | 0.259 | -0.317 | 1.11 | 1.53 | 2.56 | 3.86 | 3.22 | 3.55 | 2.2 | 1.76 | 0.854 | 0.0719 | 0.215 | -0.235 | 0.407 | 0.331 | 0.251
3 | TCTCGGAGGACAAGAAGGTCAGAGCTTTCCAGAG | 1.04 | 1.14 | 0.138 | 0.982 | -0.842 | 1.9 | 0.179 | 1.35 | 2.52 | 1.71 | 1.27 | 0.839 | -0.347 | -1 | 0.686 | 1.71 | 1.64 | 1.69 | 0.0458 | 3.07
4 | TAGCCTAGGTCATTCAGCGGCCAGTATAGAAAGC | 5.03 | 3.68 | 1.04 | 2.68 | 0.455 | 3.72 | 2.09 | 2.21 | 0.564 | 1.12 | 1.69 | 2.65 | 0.127 | -0.00854 | 2.11 | 1.94 | -0.494 | 3.02 | -0.474 | 3.92
5 | TAGACAGGGTCAAAGGCCAGAGTACGAATGTCGA | 7.27 | 4.51 | -0.0175 | 3.89 | 0.611 | 5.99 | 7.49 | 6.93 | 4.3 | 6.42 | 0.674 | 3.81 | 1.39 | 0.376 | 1.55 | 4.13 | 0.121 | 5.65 | 0.0319 | 4.28
6 | CGAACTAGGTCATTGACAGGACAGTGACTAGTAA | 4.31 | 2.96 | 0.385 | 1.79 | 0.0478 | 4.71 | 7.47 | 6.11 | 3.43 | 5.59 | 8.03 | 8.27 | 2.04 | 1.38 | 0.886 | 1.81 | 0.0529 | 2.44 | 0.0227 | 3.58
7 | CCAGACATGTGAGAAGGTAACTCAGCCTCGATTA | -0.141 | 0.0863 | 0.298 | -0.057 | 0.106 | -0.106 | 0.462 | -0.748 | -0.305 | -0.419 | 0.325 | -0.238 | 0.124 | 0.154 | 0.72 | -0.0196 | 0.307 | 0.384 | 1.03 | -0.14
